PubChem BioAssay (EPA / NIEHS)
Active and inactive are the calls of the source. How the source made its calls: active means hit-call score of the fitted dose curve at least 0.9, where 1 is the maximum; inactive means score below 0.9.

Columns and labels:
[1] = read-out: serum amyloid A (SAA), SAA1 (gene 6288); assay: BSK_CASM3C_SAA: BioMAP Diversity Plus: CASM3C Assay for serum amyloid A (SAA) Biomarker Activity (AID 2283049); settings: primary human coronary artery smooth muscle cells; actives raise or lower the signal
[2] = BSK_CASM3C_SRB: Viability Assessment in the BioMAP Diversity Plus: CASM3C Assay (AID 2283050); settings: primary human coronary artery smooth muscle cells;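 further: cells exposed to compound for 24 h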
[3] = read-out: Thrombomodulin, THBD (gene 7056); assay: BSK_CASM3C_Thrombomodulin: BioMAP Diversity Plus: CASM3C Assay for Thrombomodulin Biomarker Activity (AID 2283051); settings: primary human coronary artery smooth muscle cells; actives raise or lower the signal;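 further: thrombomodulin protein level measured by ELISA 24 h after dosing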
[4] = read-out: Tissue Factor, F3 (gene 2152); assay: BSK_CASM3C_TissueFactor: BioMAP Diversity Plus: CASM3C Assay for Tissue Factor Biomarker Activity (AID 2283052); settings: primary human coronary artery smooth muscle cells; actives raise or lower the signal;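 further: cell surface tissue factor protein level read by ELISA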
[5] = read-out: Interferon-gamma inducible Protein 10 (IP10), CXCL10 (gene 3627); assay: BSK_hDFCGF_IP10: BioMAP Diversity Plus: hDFCGF Assay for Interferon-gamma inducible Protein 10 (IP10) Biomarker Activity (AID 2283053); settings: primary human foreskin fibroblasts; actives raise or lower the signal
Method in brief: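 Chemical-treated human skin fibroblasts (primary) were sampled at 24 h for IP-10 by ELISA. Both increases and decreases relative to DMSO were scored.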

[6] = read-out: Urokinase-type plasminogen activator receptor (uPAR), PLAUR (gene 5329); assay: BSK_CASM3C_uPAR: BioMAP Diversity Plus: CASM3C Assay for Urokinase-type plasminogen activator receptor (uPAR) Biomarker Activity (AID 2283054); settings: primary human coronary artery smooth muscle cells; actives raise or lower the signal;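 further: cell-surface uPAR protein level quantified by ELISA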
[7] = read-out: Vascular cell adhesion molecule 1 (VCAM1), VCAM1 (gene 7412); assay: BSK_CASM3C_VCAM1: BioMAP Diversity Plus: CASM3C Assay for Vascular cell adhesion molecule 1 (VCAM1) Biomarker Activity (AID 2283055); settings: primary human coronary artery smooth muscle cells; actives raise or lower the signal;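 further: VCAM-1 protein level quantified by ELISA on the cells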
[8] = read-out: Collagen III, COL3A1 (gene 1281); assay: BSK_hDFCGF_CollagenIII: BioMAP Diversity Plus: hDFCGF Assay for Collagen III Biomarker Activity (AID 2283056); settings: primary human foreskin fibroblasts; actives raise or lower the signal
Method in brief: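 ELISA read-out of collagen III from human skin fibroblast cultures sampled 24 h post-dosing. Values were derived by bidirectional fitting relative to the DMSO vehicle control.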

[9] = read-out: Epidermal growth factor receptor (EGFR), EGFR (gene 1956); assay: BSK_hDFCGF_EGFR: BioMAP Diversity Plus: hDFCGF Assay for Epidermal growth factor receptor (EGFR) Biomarker Activity (AID 2283057); settings: primary human foreskin fibroblasts; actives raise or lower the signal
Method in brief: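 Cell-based multiplexed assay in primary human foreskin fibroblasts. EGFR is read by ELISA 24 h after treatment and compared with DMSO controls.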

[10] = read-out: Interleukin-8 (IL8), CXCL8 (gene 3576); assay: BSK_hDFCGF_IL8: BioMAP Diversity Plus: hDFCGF Assay for Interleukin-8 (IL8) Biomarker Activity (AID 2283058); settings: primary human foreskin fibroblasts; actives raise or lower the signal
Method in brief: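 Cells used are human skin primary fibroblasts. Chemical is added, cultures run 24 h, then IL-8 is quantified by ELISA, and gain or loss versus DMSO control is fitted in both directions.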

[11] = BSK_hDFCGF_Proliferation: Cell Proliferation Assessment in the BioMAP Diversity Plus: hDFCGF Assay (AID 2283059); settings: primary human foreskin fibroblasts;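 further: curves fitted for both rise and fall of signal versus DMSO baseline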
Method in brief: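 Total protein read at 560 nm after 0.1% SRB staining of TCA-fixed human skin fibroblasts, […]. Activity is fitted in both directions relative to DMSO as baseline.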

[12] = read-out: Macrophage colony-stimulating factor (MCSF), CSF1 (gene 1435); assay: BSK_hDFCGF_MCSF: BioMAP Diversity Plus: hDFCGF Assay for Macrophage colony-stimulating factor (MCSF) Biomarker Activity (AID 2283060); settings: primary human foreskin fibroblasts; actives raise or lower the signal
Method in brief: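 Primary human foreskin fibroblasts dosed with chemical; 24 h later, M-CSF quantified by ELISA; curves fitted in both directions vs DMSO negative control.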

[13] = BSK_hDFCGF_SRB: Viability Assessment in the BioMAP Diversity Plus: hDFCGF Assay (AID 2283061); settings: primary human foreskin fibroblasts;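 further: cells exposed to compound for 24 h before the read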
Method in brief: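 Readout is SRB absorbance at 560 nm, reflecting total protein in parallel cultures of human foreskin fibroblasts harvested 24 h after chemical dosing. Activity was fitted bidirectionally relative to DMSO.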

[14] = read-out: TIMP metallopeptidase inhibitor 1 (TIMP1), TIMP1 (gene 7076); assay: BSK_hDFCGF_TIMP1: BioMAP Diversity Plus: hDFCGF Assay for TIMP metallopeptidase inhibitor 1 (TIMP1) Biomarker Activity (AID 2283062); settings: primary human foreskin fibroblasts; actives raise or lower the signal
Method in brief: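 Human skin fibroblasts (primary), hDFCGF system; compound exposure 24 h; TIMP-1 by ELISA; bidirectional fit vs DMSO negative control; overt cytotoxicity by SRB in parallel wells.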

[15] = read-out: Monokine induced gamma interferon (MIG), CXCL9 (gene 4283); assay: BSK_hDFCGF_MIG: BioMAP Diversity Plus: hDFCGF Assay for Monokine induced gamma interferon (MIG) Biomarker Activity (AID 2283063); settings: primary human foreskin fibroblasts; actives raise or lower the signal
Method in brief: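 Chemicals were added to primary human foreskin fibroblast cultures, which were sampled 24 h later. MIG levels were then quantified by ELISA and responses fitted in both directions relative to DMSO.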

[16] = read-out: Matrix Metallopeptidase 1 (MMP1), MMP1 (gene 4312); assay: BSK_hDFCGF_MMP1: BioMAP Diversity Plus: hDFCGF Assay for Matrix Metallopeptidase 1 (MMP1) Biomarker Activity (AID 2283064); settings: primary human foreskin fibroblasts; actives raise or lower the signal
Method in brief: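 MMP1 levels quantified by ELISA 24 h after dosing human dermal fibroblast cultures, with parallel SRB total-protein staining for overt cytotoxicity. Data fitted in both directions against DMSO baseline.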

[17] = read-out: Vascular cell adhesion molecule 1 (VCAM1), VCAM1 (gene 7412); assay: BSK_hDFCGF_VCAM1: BioMAP Diversity Plus: hDFCGF Assay for Vascular cell adhesion molecule 1 (VCAM1) Biomarker Activity (AID 2283065); settings: primary human foreskin fibroblasts; actives raise or lower the signal;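 on AC50: VCAM-1 protein level quantified by ELISA after 24 h chemical exposure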
Method in brief: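 Human foreskin fibroblast primary cells, chemical exposure 24 h; VCAM-1 by ELISA; bidirectional fit, DMSO = negative control/baseline.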

[18] = read-out: Plasminogen activator inhibitor-1 (PAI1), SERPINE1 (gene 5054); assay: BSK_hDFCGF_PAI1: BioMAP Diversity Plus: hDFCGF Assay for Plasminogen activator inhibitor-1 (PAI1) Biomarker Activity (AID 2283066); settings: primary human foreskin fibroblasts; actives raise or lower the signal
Method in brief: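 Human skin fibroblast cultures receive chemical for 24 h before PAI-1 is measured by ELISA; signal changes are fitted bidirectionally against DMSO-treated wells.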

[19] = read-out: Intercellular Adhesion Molecule 1 (ICAM1), ICAM1 (gene 3383); assay: BSK_KF3CT_ICAM1: BioMAP Diversity Plus: KF3CT Assay for Intercellular Adhesion Molecule 1 (ICAM1) Biomarker Activity (AID 2283067); settings: primary human keratinocytes with fibroblasts; actives raise or lower the signal
Method in brief: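 ICAM-1 levels are measured by ELISA 24 h after dosing a primary human co-culture of keratinocytes and foreskin fibroblasts. Activity in either direction is fitted relative to DMSO vehicle.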

[20] = read-out: Interferon-gamma inducible Protein 10 (IP10), CXCL10 (gene 3627); assay: BSK_KF3CT_IP10: BioMAP Diversity Plus: KF3CT Assay for Interferon-gamma inducible Protein 10 (IP10) Biomarker Activity (AID 2283068); settings: primary human keratinocytes with fibroblasts; actives raise or lower the signal
Method in brief: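 Human keratinocyte plus foreskin fibroblast primary co-culture exposed to test chemical for 24 h; IP-10 measured by ELISA. Concentration-response fitted bidirectionally against DMSO control as baseline.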

Measured: AC50

O=C(OC1CCCCC1)c1ccccc1C(=O)OC1CCCCC1
inactive: [1] | [6] | [7] | [19] | [20]
active: [2] 20.9 µM | [3] 20.9 µM | [4] 33 µM | [5] 13.4 µM | [8] 5.33 µM | [9] 20.9 µM | [10] 34.9 µM | [11] 10.2 µM | [12] 11 µM | [13] 9.82 µM | [14] 14.3 µM | [15] 16.4 µM | [16] 20.9 µM | [17] 6.34 µM | [18] 12.3 µM

CC(C)(c1ccccc1)c1ccc(O)c(C(C)(C)c2ccccc2)c1
active: [1] 23.6 µM | [2] 26.8 µM | [3] 34.3 µM | [4] 16.4 µM | [5] 3.52 µM | [6] 29.4 µM | [7] 29.3 µM | [8] 2.94 µM | [9] 3.45 µM | [10] 5.4 µM | [11] 2.82 µM | [12] 3.63 µM | [13] 3.57 µM | [14] 4.07 µM | [15] 4.86 µM | [16] 4.05 µM | [17] 2.79 µM | [18] 3.74 µM | [19] 3.68 µM | [20] 3.1 µM

O=S(=O)(c1ccc(Cl)cc1)c1ccc(Cl)cc1
active: [17] 5.32 µM
inactive: all other assays above

Nc1ccc(-c2ccc(N)c(Cl)c2)cc1Cl
active: [4] 11.6 µM | [11] 0.922 µM
inactive: all other assays above

Oc1c(I)cc(I)cc1I
active: [6] 0.191 µM | [8] 4.24 µM | [11] 8.03 µM | [13] 20 µM | [18] 11.5 µM | [19] 20 µM | [20] 23 µM
inactive: all other assays above

C[C@@H]1C[C@@H]([C@H](O)CC2CC(=O)NC(=O)C2)C(=O)[C@@H](C)C1
inactive: [1] | [3] | [4] | [9]
active: [2] 8.63 µM | [5] 2.32 µM | [6] 3.8 µM | [7] 0.926 µM | [10] 7.54 µM | [11] 4.27 µM | [12] 4.1 µM | [14] 2.49 µM | [15] 4.4 µM | [16] 3.37 µM | [17] 0.915 µM | [18] 2.9 µM | [19] 7.24 µM | [20] 12.9 µM
